Test results: PubChem BioAssay
Unmarked numbers belong to inactive results. Entries that show only a call come without a potency. For some assays here: Potency and affinity values are given separately. Active and inactive are the calls of the source. Unless noted, how the calls were made is not given here.

How the values were obtained:
[1] = antimalarial activity against Dd2 strain (AID 2302;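 active means growth inhibition above 50% at the single 2 µM test dose, taken to imply half-maximal potency below 2 µM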); details: P. falciparum Dd2 in RBCs, LDH growth readout, 72 h; at 2 µM; hits give high values
[2] = HepG2 cytotoxicity, primary screen, cytotoxicity control for P. falciparum antimalarial project, cell-based, ATP luminescence (AID 2303;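 active means inhibition above 50%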); details: HepG2 viability, 24-48 h, at 10 µM, hits give high values
[3] = target: L-lactate dehydrogenase (Plasmodium falciparum (isolate CDC / Honduras)) (UniProt Q27743); assay: PfLDH activity inhibition – cell lysate, 3D7 strain, counter-screen for P. falciparum growth inhibition project (AID 2304); details: P. falciparum 3D7 crude extract, LDH APAD/NBT absorbance; at 2 µM; hits give high values
Chain of L-lactate dehydrogenase (Plasmodium falciparum (isolate CDC / Honduras)) (Q27743 whole entry, looked up): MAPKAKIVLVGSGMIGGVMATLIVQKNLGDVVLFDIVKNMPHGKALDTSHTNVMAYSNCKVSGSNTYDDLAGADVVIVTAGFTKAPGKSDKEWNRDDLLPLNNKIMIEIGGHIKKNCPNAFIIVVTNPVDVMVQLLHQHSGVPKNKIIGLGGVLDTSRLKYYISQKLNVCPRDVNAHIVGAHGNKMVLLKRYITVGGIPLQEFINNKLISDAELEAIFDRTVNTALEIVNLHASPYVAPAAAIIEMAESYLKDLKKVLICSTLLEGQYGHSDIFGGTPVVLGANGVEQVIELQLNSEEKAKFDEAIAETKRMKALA

[4] = inhibition of 3D7 malaria parasite growth – strain 3D7 (AID 2306); details: P. falciparum 3D7 erythrocytic growth, LDH absorbance, 72 h; at 2 µM; hits give high values
[5] = target: Calcium-dependent protein kinase 1 (Plasmodium falciparum (isolate 3D7)) (UniProt P62344); assay: PfCDPK1 kinase inhibitors, biochemical, TCAMS library (AID 1159585; cut-off not given, nearly all actives have IC50 up to about 0.98 µM;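 further: inhibitors leave more ATP so luminescence rises with inhibition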); details: recombinant PfCDPK1, Kinase-Glo ATP depletion luminescence
Chain of Calcium-dependent protein kinase 1 (Plasmodium falciparum (isolate 3D7)) (P62344 whole entry, looked up): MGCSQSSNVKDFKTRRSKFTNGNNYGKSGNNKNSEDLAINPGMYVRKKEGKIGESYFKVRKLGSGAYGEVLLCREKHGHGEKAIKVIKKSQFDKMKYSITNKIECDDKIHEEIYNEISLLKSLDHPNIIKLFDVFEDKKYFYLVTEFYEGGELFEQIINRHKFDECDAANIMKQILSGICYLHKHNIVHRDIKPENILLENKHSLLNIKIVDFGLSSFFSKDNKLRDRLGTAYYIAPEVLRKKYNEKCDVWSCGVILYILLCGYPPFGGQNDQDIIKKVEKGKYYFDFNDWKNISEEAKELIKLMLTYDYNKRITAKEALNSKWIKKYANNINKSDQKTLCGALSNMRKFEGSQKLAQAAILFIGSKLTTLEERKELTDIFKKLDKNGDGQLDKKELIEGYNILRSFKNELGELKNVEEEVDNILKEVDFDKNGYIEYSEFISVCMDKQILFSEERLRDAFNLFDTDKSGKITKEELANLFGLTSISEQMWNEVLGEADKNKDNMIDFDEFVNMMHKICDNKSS

[6] = target: Plasmodium falciparum protein kinase 6 (PK6, PF3D7_1337100) (UniProt Q8IDW1); assay: PfPK6 kinase inhibitors, biochemical, TCAMS library (AID 1159586); details: recombinant PfPK6, Kinase-Glo ATP depletion luminescence
Chain of Plasmodium falciparum protein kinase 6 (PK6, PF3D7_1337100) (Q8IDW1 1-305): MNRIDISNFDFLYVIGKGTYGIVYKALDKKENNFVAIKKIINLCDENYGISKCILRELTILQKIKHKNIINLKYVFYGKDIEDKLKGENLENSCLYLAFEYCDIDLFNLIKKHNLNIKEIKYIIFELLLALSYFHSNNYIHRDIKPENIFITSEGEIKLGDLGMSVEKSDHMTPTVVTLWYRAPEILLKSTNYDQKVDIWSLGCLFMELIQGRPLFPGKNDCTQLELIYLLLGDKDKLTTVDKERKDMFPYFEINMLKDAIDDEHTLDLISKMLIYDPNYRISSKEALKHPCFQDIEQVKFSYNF

[7] = target: Protein kinase 7 (PK7), Plasmodium falciparum 3D7 (PF3D7_0213400) (UniProt Q7YTF7); assay: inhibition of Plasmodium PK7 catalytic activity – biochemical, TCAMS antimalarial set, Kinase-Glo luminescence (AID 1159587); details: recombinant PfPK7, Kinase-Glo ATP depletion luminescence
Chain of Protein kinase 7 (PK7), Plasmodium falciparum 3D7 (PF3D7_0213400) (Q7YTF7 1-343): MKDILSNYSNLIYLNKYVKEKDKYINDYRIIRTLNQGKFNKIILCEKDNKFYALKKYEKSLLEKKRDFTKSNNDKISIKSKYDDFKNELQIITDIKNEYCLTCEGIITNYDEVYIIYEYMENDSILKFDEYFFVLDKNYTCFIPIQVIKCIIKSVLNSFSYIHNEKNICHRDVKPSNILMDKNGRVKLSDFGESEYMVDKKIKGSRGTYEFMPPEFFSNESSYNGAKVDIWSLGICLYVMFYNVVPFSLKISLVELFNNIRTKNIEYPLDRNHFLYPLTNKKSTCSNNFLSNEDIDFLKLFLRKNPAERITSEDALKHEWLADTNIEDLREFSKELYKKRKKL

[8] = target: Calcium-dependent protein kinase 4 (Plasmodium falciparum (isolate 3D7)) (UniProt Q8IBS5); assay: PfCDPK4 kinase inhibitors, biochemical, TCAMS library (AID 1159588; cut-off not given, nearly all actives have IC50 up to about 0.91 µM); details: recombinant PfCDPK4, Kinase-Glo ATP depletion luminescence
Chain of Calcium-dependent protein kinase 4 (Plasmodium falciparum (isolate 3D7)) (Q8IBS5 whole entry, looked up): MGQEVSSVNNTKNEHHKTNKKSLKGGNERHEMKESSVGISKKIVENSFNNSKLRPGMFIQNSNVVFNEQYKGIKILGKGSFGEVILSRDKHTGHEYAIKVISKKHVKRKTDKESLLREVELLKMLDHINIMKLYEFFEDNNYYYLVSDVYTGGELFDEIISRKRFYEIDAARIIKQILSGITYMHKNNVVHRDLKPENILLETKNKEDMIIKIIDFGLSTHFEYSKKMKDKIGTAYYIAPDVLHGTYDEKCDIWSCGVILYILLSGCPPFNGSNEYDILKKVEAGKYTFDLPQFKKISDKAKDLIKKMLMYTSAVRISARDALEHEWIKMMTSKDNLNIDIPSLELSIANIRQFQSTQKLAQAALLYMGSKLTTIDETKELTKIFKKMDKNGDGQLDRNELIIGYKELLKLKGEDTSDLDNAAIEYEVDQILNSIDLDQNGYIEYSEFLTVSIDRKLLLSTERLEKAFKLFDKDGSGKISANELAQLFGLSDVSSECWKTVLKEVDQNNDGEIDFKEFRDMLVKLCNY

| Structure (SMILES) | growth inhibition [1] | inhibition [2] | inhibition [3] [%] | growth inhibition [4] | outcome [5] | outcome [6] | outcome [7] | outcome [8] |
| --- | --- | --- | --- | --- | --- | --- | --- | --- |
| Cc1cccc2[nH]c(-c3ccc(-c4cccc(CN5CCC(C(N)=O)CC5)c4)s3)nc12 | 16% | 1% | 4 | 86% (active) | inactive | inactive | inactive | inactive |
| O=C(/C=C/c1ccc(Cl)c(Cl)c1)N1CCC(CN2CCC(c3c[nH]c4ccncc34)CC2)CC1 | 72% (active) | 44% | 0 | 101% (active) | inactive | inactive | inactive | inactive |
| COc1ccc(CNC2CCN(C)CC2)cc1-c1ccc(S(=O)(=O)NCCc2ccccn2)c(C)c1 | 91% (active) | 7% | -2 | 96% (active) | inactive | inactive | inactive | inactive |
| COc1ccc(C(C(=O)NC2CCN(C[C@H](O)c3ccnc4ccc(OC)cc34)CC2)N2CCN(c3ccc(Cl)c(Cl)c3)CC2)cc1 (stereo not given in full) | 79% (active) | 12% | 2 | 101% (active) | inactive | inactive | inactive | inactive |
| CCNc1cc(C(=O)N[C@@H](Cc2ccc(F)c(F)c2)[C@H](O)CNC2CCCCC2)cc(N2CCCCS2(=O)=O)c1 | 84% (active) | 1% | -2 | 100% (active) | inactive | inactive | inactive | inactive |
| NCC1CCCN1Cc1cccc(-c2ccc(-c3nc4ccc(C(F)(F)F)cc4[nH]3)s2)c1 (stereo not given) | 96% (active) | 17% | -3 | 102% (active) | inactive | inactive | inactive | inactive |
| CSC1=NC(=Nc2c(C)cccc2C)C2(CCCCC2)N1c1ccccc1Cl | 57% (active) | 22% | -6 | 95% (active) | inactive | inactive | inactive | inactive |
| O=C(NC1CCN(Cc2ccccc2)C1)c1ccc(Nc2ccc(Br)cc2)nc1 (stereo not given) | 21% | 19% | -1 | 94% (active) | inactive | inactive | inactive | inactive |
| CC(C)CCN1CCC(Oc2ccc(NC(=O)c3ccsc3)cc2Cl)CC1 | 81% (active) | 19% | 0 | 89% (active) | inactive | inactive | inactive | inactive |
| Fc1cccc(COc2ccc(Nc3ncnc4sc(C#CCNC5CCCC5)cc34)cc2Cl)c1 | 78% (active) | 3% | 3 | 100% (active) | inactive | inactive | inactive | inactive |
| O=C(C=Cc1ccc(Cl)c(Cl)c1)NCCCCCN1CCC(CCCNS(=O)(=O)c2cccc(C(F)(F)F)c2)CC1 | 59% (active) | 99% (active) | 3 | 100% (active) | inactive | inactive | inactive | inactive |
| Nc1ncnc2c1ncn2C(CO)Cc1ccc(O)cc1 (stereo not given) | 0% | -5% | -2 | 93% (active) | inactive | inactive | inactive | inactive |
| COc1ccc(-c2ccc(NC(=O)c3cccc(C#N)c3)cc2)cc1CN1CCCN(C)CC1 | 70% (active) | 26% | 6 | 102% (active) | inactive | inactive | inactive | inactive |
| Cc1cc(NC(=O)c2coc3cc(F)c(N4C[C@@H](C)N(C)[C@@H](C)C4)cc23)cnc1-c1ccc(C#N)cc1 | 71% (active) | 35% | -3 | 99% (active) | inactive | inactive | inactive | inactive |
| COc1ccc(C(=O)CCc2ccc(O)cc2)cc1 | 90% (active) | -2% | 4 | 96% (active) | inactive | inactive | inactive | inactive |
| CC(C)Cn1cc(C2CCN(CCN3CCC(CNC(=O)c4ccc(-c5ccc(C#N)cc5)cc4)CC3)CC2)c2ccccc21 | 98% (active) | 28% | 8 | 100% (active) | inactive | inactive | inactive | inactive |
| Cc1cc(C2CCN(CCCCNC(=O)c3ccc(-c4ccc(C#N)cc4)cc3)CC2)c(C)cc1OCCO | 68% (active) | 20% | 2 | 96% (active) | inactive | inactive | inactive | inactive |
| Cc1cc2c(cc1C(F)(F)F)N(C(=O)Nc1cnc(OCCN(C)C)c(C(F)(F)F)c1)CC2 | 25% | 28% | -2 | 88% (active) | inactive | inactive | inactive | inactive |
| O=C(Nc1cc(Cl)cc(Cl)c1)c1cc(Cl)c(=O)n(Cc2cccc(Cl)c2)c1 | 62% (active) | 8% | 2 | 100% (active) | inactive | inactive | inactive | inactive |
| CN1CCN(c2ccnc3ccc(NC(=O)Nc4c(Cl)cccc4Cl)cc23)CC1 | 12% | 11% | -1 | 96% (active) | inactive | inactive | inactive | inactive |

| Structure (SMILES) | growth inhibition [1] | inhibition [2] | inhibition [3] [%] | growth inhibition [4] | outcome [5] | outcome [6] | outcome [7] | outcome [8] |
| --- | --- | --- | --- | --- | --- | --- | --- | --- |
| COc1cc(C)ccc1S(=O)(=O)N1CCCCC(c2ccc(C(F)(F)F)cc2)=N1 | 89% (active) | 16% | -1 | 92% (active) | inactive | inactive | inactive | inactive |
| O=C(/C=C/c1ccc(Cl)c(Cl)c1)NCCCCCN1CCC(NC(=S)Nc2ccc(Cl)cc2Cl)CC1 | 47% | 53% (active) | -1 | 99% (active) | inactive | inactive | inactive | inactive |
| C=CCNC(CCCCC)c1ccc(OCCOc2ccc(C(CCCCC)NCC=C)cc2)cc1 (stereo not given) | 48% | 100% (active) | -6 | 88% (active) | inactive | inactive | inactive | inactive |
| CC(C)c1sc(N2CCN(C)CC2)nc1C(=O)NCCc1ccc(Cl)c(Cl)c1 | 79% (active) | 10% | -2 | 98% (active) | inactive | inactive | inactive | inactive |
| O=C(NCCCCN1CCC(c2ccc3c(c2O)CCCC3)CC1)c1ccc(-c2ccc(Cl)cc2)cc1 | 72% (active) | 97% (active) | 1 | 98% (active) | inactive | inactive | inactive | inactive |
| COc1cccc(C(=O)Nc2nc3c(s2)CCN(Cc2ccccc2N2CCNCC2)CC3)c1 | 11% | 7% | -6 | 89% (active) | inactive | inactive | inactive | inactive |
| O=c1cc(NCCCNCc2cc(C(F)(F)F)ccc2F)[nH]c2ccccc12 | 43% | 0% | -2 | 94% (active) | inactive | inactive | inactive | inactive |
| O=C(NC1CCCCC1)C(c1cccs1)N(CCc1ccccc1)C(=O)c1ccco1 (stereo not given) | 63% (active) | -10% | -1 | 92% (active) | inactive | inactive | inactive | inactive |
| Cc1cc(NC(=O)NCCN2CCC(NS(=O)(=O)c3ccc(Br)cc3)C2)c2ccccc2n1 (stereo not given) | 51% (active) | 9% | 0 | 99% (active) | inactive | inactive | inactive | inactive |
| Cc1ccc(N2C(N)=NC(N)=NC2c2ccccc2)cc1 (stereo not given) | 1% | 11% | -1 | 94% (active) | inactive | inactive | inactive | inactive |
| COc1c(C)cc(I)cc1CNCCCNc1cc(=O)c2ccccc2[nH]1 | -2% | -1% | 2 | 84% (active) | inactive | inactive | inactive | inactive |
| CC(C)(C)c1nn(-c2ccc(Cl)cc2)c2[nH]c(=O)c(CNCc3cccs3)cc12 | 77% (active) | 5% | 3 | 102% (active) | inactive | inactive | inactive | inactive |
| c1ccc2[nH]c(-c3ccc(-c4ccc(CN5CCC(N6CCCCC6)CC5)cc4)s3)nc2c1 | 100% (active) | 26% | -5 | 99% (active) | inactive | inactive | inactive | inactive |
| Cc1cccc(C)c1N1CCN(C2CCC(NC(=O)/C=C/c3ccccc3)CC2)CC1 (stereo not given) | 34% | 38% | -2 | 83% (active) | inactive | inactive | inactive | inactive |
| N#CCCn1nc(-c2ccc(Cl)cc2)c2c(c1=O)CCCC2 | 32% | 0% | -1 | 94% (active) | inactive | inactive | inactive | inactive |
| Cc1cccc2[nH]c(-c3cccc(-c4cccc(CNC(C)C)c4)c3)nc12 | 98% (active) | 29% | -4 | 102% (active) | inactive | inactive | inactive | inactive |
| O=C(Nc1ccc(-c2cncc(NCCCN3CCCC3)c2)cc1)c1ccccc1 | 49% | -1% | -2 | 94% (active) | inactive | inactive | inactive | inactive |
| O=C1C2C(C(=O)N1c1ccccc1)[C@H]1S[C@@H]2c2c1ccc1ccccc21 (stereo not given in full) | 7% | -5% | -1 | 96% (active) | inactive | inactive | inactive | inactive |
| CC1(C)N=C(N)N=C(N)N1OCCCc1ccc(Cl)cc1Cl | 95% (active) | 54% (active) | 0 | 95% (active) | inactive | inactive | inactive | inactive |
| CCOc1cc(CNCCCCCCNCc2cc(OCC)c(OCC)c3ccccc23)c2ccccc2c1OCC | 99% (active) | 100% (active) | 2 | 101% (active) | inactive | inactive | inactive | inactive |
